The source of these data is paper PMC4552634, “A New Set of Chemical Starting Points with Plasmodium falciparum Transmission-Blocking Potential for Antimalarial Drug Discovery” (PLoS ONE, 2015).

The campaign covered roughly 13,000 compounds. About 3,200 (25%) showed an effect of 50% or more. Some of the results follow.

The subject of this assay is P. falciparum stage V gametocytes. More on the design: BacTiter-Glo ATP luminescence viability of purified stage V gametocytes in 384-well plates, per cent inhibition versus DMSO. The following applies: 48 h, 5 µM; inhibitor.
Consider `CN(CCO)Cc1ccc(-c2ccc(NS(=O)(=O)c3cccc4cccnc34)cc2)cc1` [TCMDC-136473], for which the “% Inhibition” value is listed as -2.439%. Take `NC(=O)c1cccc(C(=O)Nc2cccc(-c3cccc(-c4nc5ccccc5[nH]4)c3)c2)c1` [TCMDC-132194]: the “% Inhibition” value came to 0.2723%.

As for `COc1nc(N)ncc1C(=O)NC1CN2CCC1CC2` (stereo not drawn) [TCMDC-131574], the “% Inhibition” value is 17.61%. Under `CC1(C)N=C(N)N=C(N)C1c1ccc(Cl)cc1` (centres unmarked) [TCMDC-137610] stands 17.18%; under `Nc1nc(N)c2c(ccc3c2ccn3CCCCO)n1` [TCMDC-137959], 31.47%; under `CC(=O)Nc1cccc(NC(=O)CSc2ccc(-c3nc4ccccc4[nH]3)cn2)c1` [TCMDC-123529], 49.75%. Under `Oc1cccc(Nc2nc(NCc3ccco3)c3ccccc3n2)c1` [TCMDC-124014] stands 8.731%; under `COCCN1CCC(N(Cc2ccc(-c3ccc(OC(F)(F)F)cc3)cc2)C(=O)Cn2c(CCc3cccc(F)c3F)cc(=O)c3ccccc32)CC1` [TCMDC-136001], 86.7%; under `COc1cc(C(=O)Nc2cccc(-c3nc4ccccc4[nH]3)c2)ccc1OC(C)=O` [TCMDC-123603], -70.82%. Under `O=C(Nc1nc2cc(S(=O)(=O)NCCc3cccc(F)c3)ccc2n1CCCn1ccnc1)c1ccc(Cl)cc1` [TCMDC-141623] stands -29.17%.

In the case of `COc1ccc(Cn2cncc2CN(CCC(C)C)C(=O)c2ccc(Cl)nc2Cl)cc1` [TCMDC-132536], the “% Inhibition” value was 21.31%. For the compound `CC(C)(C)c1ccc(CN2CCC(CNC(=O)c3cc(-c4cccc(Cl)c4)cs3)C2)cc1` (stereo not drawn) [TCMDC-134446], the “% Inhibition” value is on record as 98.88%.

For the compound `N=C(N)NCCN(Cc1ccccc1)c1ccc(Cl)cc1` [TCMDC-131838], the “% Inhibition” value stood at 72.85%. In the case of `C=CCOc1cc(Cc2cnc(N)nc2N)cc(OC)c1OC` [TCMDC-138042], the “% Inhibition” value was -3.964%. Under `COc1ccccc1C1CC(c2ccccc2)=NN1C(=O)c1ccccc1` (stereo not drawn) [TCMDC-123702] stands 28.29%. Under `O=c1c2sc(-c3ccc(Cl)cc3)cc2ncn1Cc1ccc(OCCN2CCCC2)c2ccccc12` [TCMDC-135387] stands 24.51%; under `CCC(CC)n1c(C)cc2c3c(N)nc(N)nc3ccc21` [TCMDC-137283], 15.6%. Under `CCc1c(C)nc(-n2nc(C)cc2NC(=O)c2ccc(OC)cc2OC)[nH]c1=O` [TCMDC-124937] stands 1.355%. Consider `O=C(NC1CCCCC1)N(CCCn1ccnc1)Cc1csc(-c2ccc(CNCc3ccccc3)cc2)n1` [TCMDC-141645], for which the “% Inhibition” value worked out at 7.097%. Under `O=S(=O)(c1ccc(OCc2ccc(Cl)cc2)cc1)c1cc2c(cc1OCc1ccccc1)CCN(C1CCC1)CC2` [TCMDC-135998] stands 60.24%; under `Cc1ccc(C(=O)NC2C(=O)NC2c2ccccc2)c(C)c1` (centres unmarked) [TCMDC-131386], 4.246%. Under `c1ccc2[nH]c(-c3ccc(-c4ccc(CN5CCN(CCN6CCOCC6)CC5)cc4)s3)nc2c1` [TCMDC-133938] stands 11.37%. Consider `OC(c1ccccc1)C1CN(CCc2ccccc2)CCC1(O)c1ccccc1` (stereo not drawn) [TCMDC-131287], for which the “% Inhibition” value is given as -3.552%.

For `CCCCc1ccc(NC(=O)Nc2cccc(CCNCc3ccccc3)c2)cc1` [TCMDC-141911], the “% Inhibition” value amounted to -36.83%.

On to `CCc1c[nH]c2c(N3CCCC3=O)cc(C(=O)N[C@@H](Cc3ccccc3)[C@H](O)CNC(C)(C)CCCC(C)C)cc12` [TCMDC-135025], for which the “% Inhibition” value came out at 68.24%. Under `COc1ccc(C(=O)N[C@@H](CC(C)C)C(=O)NC2CC[C@@H](C)N(C(=O)Nc3ccc(Cl)cc3)CC2=O)cc1OCCN1CCOCC1` (stereo partly drawn) [TCMDC-134276] stands -74.97%. Under `COc1cccc(OC2CCN(C(=O)c3cc(C(C)(C)C)nn3Cc3ccccc3)CC2)c1` [TCMDC-134143] stands -6.866%; under `CNC(=O)NC1=NC(C)(C)N(OCCCOc2cc(Cl)c(Cl)cc2Cl)C(N)=N1` [TCMDC-131701], 9.937%.

Take `CCOC(=O)c1cccc(N/C(N)=N/c2nc(C)cc(NCCc3ccccc3)n2)c1` [TCMDC-138372]: the “% Inhibition” value was 76.13%. Turning to `CC(C)c1ccc(N2CCN(CCCCNC(=O)c3ccc(NC(=O)c4cc(Cl)cc(Cl)c4)cc3)CC2)cc1` [TCMDC-138232], the “% Inhibition” value is -31.61%. Under `Cc1[nH]c(C)c(-c2ccc(OCc3ccc(OC(F)(F)F)cc3)nc2)c(=O)c1Cl` [TCMDC-135271] stands 11.85%; under `N#Cc1ccc(N2CCN(Cc3cccc(-c4ccc(-c5nc6cc(C(F)(F)F)ccc6[nH]5)cc4)c3)CC2)nc1.O=C(O)C(F)(F)F` [TCMDC-133112], -19.5%. With `CC1CN(c2cccc3c2nc(-c2cncc(C#N)c2)n3CCNCc2ccccc2)CC(C)O1` (centres unmarked) [TCMDC-133411], the “% Inhibition” value came out at 66.36%. On to `CCNc1cc(C(=O)N[C@@H](Cc2ccccc2)[C@H](O)CNCCc2cc(OC)cc(OC)c2)cc(N2CCCCS2(=O)=O)c1` [TCMDC-134842], for which the “% Inhibition” value is given as 28.85%. Under `O=C(/C=C/c1ccc(Cl)c(Cl)c1)NCCCCCN1CCCC(C(=O)Nc2ccc(F)c(Cl)c2)C1` (centres unmarked) [TCMDC-136114] stands -6.866%; under `CC1CN(c2ccc3[nH]cc(Sc4ccc(-c5cccs5)cc4)c3c2)CC(C)N1` (centres unmarked) [TCMDC-136644], -55.49%. Under `O=C1OC2(CCN(Cc3cccc(-c4ncc[nH]4)c3)CC2)CN1CCNCc1ccccc1` [TCMDC-136733] stands -38.21%; under `COc1cccc2c(N/N=C/c3ccccc3[N+](=O)[O-])cc(C)nc12` [TCMDC-142043], 74.75%; under `OC(CNCc1ccccc1OCc1ccccc1)c1cccc(Br)c1` (stereo not drawn) [TCMDC-140734], 51.74%. Under `COc1ccc(-c2ccc(CNC3Cc4ccccc4C3)cc2)cc1S(=O)(=O)NCCN1CCCC1` [TCMDC-132472] stands 95.39%; under `CN1CCN(c2cc3c(cc2Cl)CCN3C(=O)Cc2ccc(NC(=O)Nc3cccc4ccccc34)cc2)CC1` [TCMDC-139472], -2.627%; under `CCCCCc1cnc2nc(N)nc(N)c2c1` [TCMDC-137922], -4.326%. For the compound `CN(C)CC(=O)NCC(NCCCNc1cc(=O)c2ccccc2[nH]1)c1cc(Br)cc(Br)c1` (centres unmarked) [TCMDC-140314], the “% Inhibition” value is -36.64%. Under `C=C[C@H]1CN(CCCCCCC)CC[C@H]1CC(O)Cc1ccnc2cc(O)c(OC)cc12` (some centres unmarked) [TCMDC-139963] stands 16.88%. Under `CCN(CC)CCOc1ccc(C(O)(C#CC(O)(c2ccc(Br)cc2)c2ccc(OCCN(CC)CC)cc2)c2ccc(Br)cc2)cc1` (centres unmarked) [TCMDC-137199] stands 112.4%; under `COc1cccc(CCN(Cc2ccccc2-c2ccc(CNC3CC(C)(C)NC(C)(C)C3)cc2)C(=O)NC2CCCCC2)c1` [TCMDC-141577], 108.7%.

Take `CC1CN=C(c2cccc(NC(=O)Nc3cccc(C4=NCC(C)N4)c3)c2)N1` (centres unmarked) [TCMDC-137194]: the “% Inhibition” value came to 7.217%.

Consider `NCc1ccc(CNCc2ccc(-c3ccc(-c4nc5ccc(F)cc5[nH]4)cc3)cc2)cc1` [TCMDC-132810], for which the “% Inhibition” value is given as 33.23%. Under `N#Cc1ccc2c(c1)CCN(CCC1CCC(NC(=O)/C=C/c3cccc4ccccc34)CC1)CC2` (stereo not drawn) [TCMDC-139777] stands -39.21%; under `Cc1cc(N)nc2ccc(-c3ccc(CCN)cc3)cc12` [TCMDC-137786], 103.4%; under `CCCCCCNCCOc1ccc(-c2nc(-c3ccccc3)c(-c3ccccc3)[nH]2)cc1` [TCMDC-137684], 76.06%.

On to `CCN(CC)CCCNc1ncc2c(-c3ccc(NC(=O)Nc4cc(C(F)(F)F)ccc4F)c(F)c3)nn(C)c2n1` [TCMDC-141609], for which the “% Inhibition” value is given as 106.5%. For the compound `NC1=NC(c2ccccc2)(c2ccccc2)C(=O)N1CC1CCC1` [TCMDC-136775], the “% Inhibition” value was found to be 2.608%.

Regarding `O=C(NC1CCCC1)c1ccc(N2CCC(NCc3cc4cc(Cl)ccc4[nH]3)CC2)cc1` [TCMDC-124662], the “% Inhibition” value was -4.187%.

Consider `Oc1cc2c(cc1CN1CCN(Cc3ccc(Cl)s3)CC1)CCC2` [TCMDC-124882], for which the “% Inhibition” value is -46.75%. Under `O=C(O)c1ccc2nc(-c3ccc(-c4ccccc4)cc3)n(C3CCN(Cc4ccc(-c5ncc[nH]5)cc4)CC3)c2c1` [TCMDC-134669] stands 12.72%; under `O=C(NCc1ccc(F)cc1)Nc1ccc(-c2ccc(-c3nc4ccccc4[nH]3)cc2)cc1` [TCMDC-133299], -2.169%; under `Cc1cc(N[C@@H](Cc2ccccc2)C(=O)NCc2cccs2)nc(NCC2CCCCC2)n1` [TCMDC-134930], -30.67%. Under `COc1ccc(NC(=O)[C@H](Cc2ccccc2)Nc2cc(C)nc(NCCc3ccccc3OC)n2)cc1` [TCMDC-134801] stands 16.26%; under `COc1cccc(-c2cc3c(NCc4ccncc4)nccc3s2)c1` [TCMDC-135200], -6.172%.

For the compound `O=C(C=Cc1ccc(Cl)c(Cl)c1)NCCCCCN1CCC(CCNC(=O)C(c2ccccc2)c2ccccc2)CC1` [TCMDC-139570], the “% Inhibition” value was 77.62%. In the case of `COc1cccc(CCc2cccc(CNC(C)=O)c2)c1` [TCMDC-139277], the “% Inhibition” value was -0.06569%. Take `Fc1cccc(COc2ccc(Nc3ncnc4sc(C#CC5CCCCN5)cc34)cc2Cl)c1` (stereo not drawn) [TCMDC-138878]: the “% Inhibition” value is on record as 40.6%. Take `Cc1cc(-c2nc3ccc(C(=O)NCc4ccccc4)cc3n2C2CCN(C(=O)c3ccc(-c4ccccc4)cc3)CC2)ccn1` [TCMDC-135884]: the “% Inhibition” value is reported as 25.38%.

Turning to `COc1ccc(CN2CCN(CCOC(c3ccccc3)c3ccccc3)CC2)c(O)c1` [TCMDC-135693], the “% Inhibition” value is 26.17%. Under `CCCC[C@H](NC(=O)O[C@H](COc1ccc(OCc2ccccc2)cc1)C(C)(C)C)C(=O)C(=O)Nc1ccn[nH]1` [TCMDC-138665] stands 67.01%; under `CCCn1c(SCC(=O)Nc2cc(C(F)(F)F)ccc2Cl)n[nH]c1=O` [TCMDC-123566], -8.395%; under `c1ccc(Oc2ccc(Nc3ccnc4cc(-c5cccc(CN6CCOCC6)c5)ccc34)cc2)cc1` [TCMDC-138475], -43.1%.
